TCR-CD3 inh: inhibitors of human TCR-CD3 interaction, primary screen, biochemical, fluorescence, TAMRA-labeled TCR probe; T-cell receptor (TCR); inhibition, % at 9.4 µM; 360,000 tested, 0.37% active; AID 651800, 2012; in the data active = inhibition above about 19%;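 note: recombinant mutant TCR 2C K166C tagged with TAMRA read by polarization; 0% = receptor in buffer alone and 100% = receptor with positive control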
SIAE primary: human SIAE inhibitors, primary screen, biochemical, fluorescence polarization, FP-Rh probe, 1536-well HTS; Sialate O-acetylesterase (Homo sapiens), Q9HAT2; SIAE FP-Rh probe binding; inhibition, % at 9.66 µM; 370,000 tested, 0.69% active;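 active = inhibition above a cutoff: mean of compounds within the control limits plus 3 SD of those, cut at about 17% in these data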;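 note: 0% = plate median of compound wells and 100% = probe without SIAE protein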
Fam108B counter: mouse Fam108B serine hydrolase inhibitors, primary screen, counter-screen for RBBP9 inhibitor project, biochemical, fluorescence polarization | recombinant Fam108B, FP-Rh probe fluorescence polarization | inhibition, % at 9.51 µM | 300,000 tested, 0.33% active | AID 1947, 2009;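 active = inhibition above the screen mean inhibition plus 3 SD, computed separately per campaign, cut at about 18% in these data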;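 note: inhibitors lower polarization as less probe binds the enzyme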
PRMT1 inh: PRMT1 methyltransferase inhibitors, primary screen, biochemical, fluorescence polarization; recombinant PRMT1, activity-based probe fluorescence polarization; inhibition, % at 2.79 µM; 370,000 tested, 1.3% active; AID 652257, 2013;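 active = inhibition above about 21% made by adding two undisclosed values, limit read from the data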
PAD4 inh: human PAD4 inhibitors, primary screen, biochemical, fluorescence polarization, 1536-well format; recombinant PAD4, RCA probe fluorescence polarization; inhibition, % at 6.36 µM; Protein-arginine deiminase type-4 (Homo sapiens), Q9UM07; 330,000 tested, 0.41% active;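 active = percent inhibition above a cutoff equal to the mean of all tested compounds plus 3 SD, cut at about 15% in these data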;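 note: 0% = PAD4 with RCA probe and DMSO and 100% = probe without PAD4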
PME-1 inh: PME-1 inhibitors via competitive probe labeling, primary screen, biochemical, fluorescence polarization, FP-Rh probe, HTS; recombinant PME-1; inhibition, % at 5.9 µM; 320,000 tested, 0.53% active; AID 2130, 2009;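 active = inhibition above the campaign mean of all compounds plus 3 SD, cut at about 26% in these data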;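 note: competitive labeling of PME-1 active site by serine hydrolase directed probe; 0% = PME-1 with DMSO and 100% = wells lacking PME-1 enzyme; inhibitors block probe labeling so polarization falls and inhibition rises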
Target sequence (Q9Y570 whole entry, looked up): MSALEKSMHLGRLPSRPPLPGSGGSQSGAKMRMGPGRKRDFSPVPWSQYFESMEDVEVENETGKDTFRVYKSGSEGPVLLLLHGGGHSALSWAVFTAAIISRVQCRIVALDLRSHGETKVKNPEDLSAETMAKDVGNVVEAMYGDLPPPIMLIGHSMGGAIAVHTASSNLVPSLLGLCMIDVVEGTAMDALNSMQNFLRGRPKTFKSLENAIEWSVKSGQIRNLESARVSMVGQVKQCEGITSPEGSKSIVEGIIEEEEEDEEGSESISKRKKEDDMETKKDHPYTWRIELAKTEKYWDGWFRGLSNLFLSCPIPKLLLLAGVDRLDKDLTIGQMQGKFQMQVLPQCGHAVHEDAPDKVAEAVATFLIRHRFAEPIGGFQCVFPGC
PRMT1 inh conf: PRMT1 methyltransferase inhibitors, confirmation, biochemical, fluorescence polarization, triplicate; shares compounds with PRMT1 inh; recombinant His-PRMT1, activity-based probe fluorescence polarization; inhibition, % at 2.79 µM; 3,300 tested, 42% active; AID 687036, 2013;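 active = mean inhibition across replicates above the hit cutoff derived for the earlier primary screen, cut at about 22% in these data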
Active calls of the source: *; nt = no result shown. Rows were chosen to be rich in hits. Some 2.6% of all compounds tested hit in one or more screens of this group.

SMILES	TCR-CD3 inh	SIAE primary	Fam108B counter	PRMT1 inh	PAD4 inh	PME-1 inh	PRMT1 inh conf
OCCN(CCO)c1nc(N2CCCCC2)c2nc(N(CCO)CCO)nc(N3CCCCC3)c2n1	-1.3	1.1	nt	57.4*	5.0	nt	74.5*
CCc1ccccc1N1CC23C=CC(O2)C(C(=O)OCC(C)C)C3C1=O (centres undefined)	-3.6	-1.7	8.3	0.5	-3.0	-3.0	nt
O=c1[nH]c2c(s1)C(c1ccco1)C1C3CCC(C3)C1S2 (centres undefined)	-4.5	9.9	0.5	39.2*	-5.7	1.2	19.5
CCCCCNC(=O)C(c1ccc(OC)cc1)n1c(=O)c(-c2ccco2)nc2ccccc21 (centres undefined)	-13.2	-8.3	nt	27.8*	nt	nt	13.5
CN(C)c1ccc2nc3c(=O)[nH]c(=O)nc-3n(CC(O)C(O)C(O)CO)c2c1 (centres undefined)	-54.2	-278.5	-293.1	80.3*	-110.8	-278.1	55.0*
Cc1ccc(-c2csc(Nc3ccc(S(N)(=O)=O)cc3)n2)o1	-0.7	6.8	2.3	71.5*	-5.6	1.0	39.7*
c1ccc2[nH]c3cc4ncnc4cc3nc2c1	3.6	1.5	4.4	59.5*	-11.2	4.2	61.4*
Cc1ccc(CNC(=O)c2cccc3c2C(=O)c2ccc(N4CCCCC4)cc2S3(=O)=O)cc1	-7.4	-12.0	nt	0.2	-3.9	5.0	nt
O=C(C1CCC1)N1CCc2cc(S(=O)(=O)C3CCN(Cc4ccc(F)cc4)CC3)ccc21	nt	-0.5	nt	2.5	nt	nt	nt
Cc1ccc(/C=C/C(=O)N2CC(C)CC(C)C2)o1 (centres undefined)	-5.0	-1.0	0.6	40.2*	-3.0	1.4	18.7
CC1CCN(C(=O)C2CCCN(C(=O)c3ccc4c(c3)NC(=O)CS4)C2)CC1 (centres undefined)	nt	-2.5	nt	-4.0	nt	nt	nt
COC(=O)c1ccc2nc(-c3ccco3)c(Cc3ccccc3C(F)(F)F)n2c1	-0.2	-1.0	nt	33.8*	nt	nt	16.4
CCNc1nc(NC(C)(C)C)nc(N2CCCC2)n1	2.4	4.1	-0.2	31.7*	-0.2	-1.2	2.8
COc1ccc(-c2nnc(SCC(=O)Nc3ccc4cn[nH]c4c3)n2Cc2ccco2)cc1	nt	-1.1	nt	3.0	nt	nt	nt
COc1ccc(/C=N/n2c(-c3n[nH]c4c3CCC4)n[nH]c2=S)c(OC)c1OC	8.8	2.0	-0.4	0.5	-1.2	0.2	nt
CCCOc1ccc(N2C(=O)CC(NCCNc3ccc([N+](=O)[O-])cn3)C2=O)cc1 (centres undefined)	-3.2	6.0	1.4	32.2*	4.2	2.1	4.3
c1ccc(-c2csc(NNC3=NCCCCC3)n2)cc1	-0.2	4.8	0.9	67.2*	8.8	7.2	16.7
Cc1ccc(-c2n[nH]c(=S)n2/N=C/c2cccs2)cc1	-8.0	1.4	-3.0	32.0*	5.0	6.6	8.1
O=C(O)c1ccc(S(=O)(=O)Cc2ccccc2)cc1	5.2	2.8	2.5	24.9*	2.7	-6.2	16.7
CC(=O)Nc1sc2c(c1-c1nc3ccccc3s1)CNC2	nt	-0.8	nt	26.5*	nt	nt	15.2
COc1ccc(CCNC(=O)c2c[nH]c3ccccc3c2=O)cc1OC	6.9	0.1	1.2	-3.3	0.1	-4.2	nt
O=C1c2cccc3cccc(c23)C(=O)N1Cc1cccnc1	3.7	-13.3	2.6	2.4	0.6	1.5	nt
CC(=O)Oc1cccc2c1C(=O)c1c(OC(C)=O)cc(C(=O)O)cc1C2=O	-4.0	4.1	3.0	17.9	10.6	9.3	nt
COc1ccc(/C=C2\CCc3c2nc2ccccc2c3C(=O)O)cc1OC	-0.5	8.8	-1.1	78.5*	-9.1	7.0	12.4
On1ccccc1=S	-2.6	6.8	0.9	87.8*	3.3	-3.9	87.5*
SMILES	TCR-CD3 inh	SIAE primary	Fam108B counter	PRMT1 inh	PAD4 inh	PME-1 inh	PRMT1 inh conf
O=C(O)c1ccccc1-c1ccc(/C=C/c2cc(C(F)(F)F)[nH]c(=O)n2)o1	14.2	-28.2	nt	29.4*	nt	nt	24.6*
Cc1cc(N2CCN(C(=O)OC(C)(C)C)C[C@H]2C)ccc1N1CC[C@@H](O)C1	5.1	4.2	nt	61.0*	nt	nt	11.2
CCC(CC)c1nnc(NC(=O)COc2ccc3c(c2)OCO3)s1	-4.2	3.6	-2.8	42.4*	-0.9	2.8	-0.7
S=C1SCN(Cc2ccccn2)CN1Cc1ccco1	5.4	8.6	-2.8	29.7*	-5.6	2.3	12.9
N/C(=N\C(=O)OCc1ccccc1)N(Cc1ccccc1)C(C#CC1=CCCCC1)Cc1ccccc1 (centres undefined)	nt	3.3	nt	3.8	nt	nt	nt
O=C(N/N=C/c1c[nH]c2ccccc12)c1ccccc1Cl	8.1	8.9	nt	0.3	nt	nt	nt
Cc1sc2c3ccsc3ccc2[n+]1C	7.7	-2.0	-4.1	67.0*	14.4	0.9	58.6*
COC(=O)c1ccc2nc(-c3ccco3)c(Cc3cccc(F)c3)n2c1	-4.7	1.2	nt	43.2*	nt	nt	35.5*
CC(CSc1n[nH]c(=S)s1)c1ccccc1 (centres undefined)	5.2	4.6	nt	40.7*	nt	nt	73.8*
CC1(C(=O)Nc2cnc3ccccc3c2)CCN1Cc1ccc(-c2ccccc2)o1 (centres undefined)	-8.9	8.8	nt	33.6*	nt	nt	11.2
Nc1ccc(O)c([N+](=O)[O-])c1	11.6	-1.0	nt	8.0	-8.0	-5.8	nt
O=C(O)c1ccccc1C(=O)Nc1ccccc1	-15.8	-4.6	-2.4	-0.8	1.0	1.1	nt
Cc1[nH]c2ccccc2c1/C=N/NC(=O)c1cccc(F)c1	-9.0	0.3	0.0	1.9	-5.8	11.3	nt
COc1ccc(N2C(=O)CC(Sc3nnc(-c4ccccc4F)n3C)C2=O)cc1 (centres undefined)	2.5	-0.7	3.0	35.7*	1.0	1.6	48.3*
NS(=O)(=O)c1ccc(NC(=S)NCc2ccco2)cc1	-1.2	-5.8	0.4	26.9*	3.0	-5.3	9.6
COC(=O)C1CN(Cc2ccc(Cl)cc2)CCS(=O)(=O)N1Cc1cn(Cc2ccc(OC)cc2)nn1 (centres undefined)	nt	-3.7	nt	-1.5	nt	nt	nt
Cc1nc2sc(C(c3ccco3)N3CCN(c4ccc(F)cc4)CC3)c(O)n2n1 (centres undefined)	-7.8	11.9	-3.6	25.3*	5.2	-4.2	-2.9
CN(C)Cc1c(O)ccc2occ(C(=O)c3ccccc3)c12	-4.0	-0.3	-2.7	4.1	-0.8	3.6	nt
Cn1cnc2c(cnn2-c2ccccc2)c1=O	3.7	0.0	-2.4	1.1	2.2	-2.9	nt
O=C(NCc1ccco1)c1cc2nc(-c3cccs3)cc(C(F)(F)F)n2n1	3.9	-5.1	0.8	34.1*	-1.0	-3.6	2.2

Compound activity from PubChem.
